The list is not random: actives were taken first. Their share in the collection is about 2.4%.
CHRM1 PAM – potentiates human M1 receptor response to acetylcholine; CHO-K1 hM1, Fluo-8 calcium fluorescence, ACh EC20; 0% = ACh EC20, 100% = maximal ACh; activation, % at 3 µM; 0.088% of 360,000 active; AID 588819; in the data active means activation above about 19%, passing the limit was not always enough
Target sequence (P11229 whole entry, looked up): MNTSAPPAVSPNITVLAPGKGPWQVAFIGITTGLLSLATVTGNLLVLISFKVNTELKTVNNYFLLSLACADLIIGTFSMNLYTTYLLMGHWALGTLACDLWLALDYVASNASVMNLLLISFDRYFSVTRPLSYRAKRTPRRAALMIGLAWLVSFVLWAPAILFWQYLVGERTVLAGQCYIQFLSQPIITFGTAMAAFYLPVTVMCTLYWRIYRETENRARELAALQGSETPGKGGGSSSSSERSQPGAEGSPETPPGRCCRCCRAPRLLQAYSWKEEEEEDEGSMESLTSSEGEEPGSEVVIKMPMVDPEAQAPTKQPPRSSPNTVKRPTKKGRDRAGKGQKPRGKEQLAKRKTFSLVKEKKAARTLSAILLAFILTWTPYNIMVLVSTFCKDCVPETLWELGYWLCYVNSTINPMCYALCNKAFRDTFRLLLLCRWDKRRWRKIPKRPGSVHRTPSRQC
CHO-K1 Ca ag – counter-screen for M1 agonists: effect in parental CHO-K1 cells; Fluo-8 calcium fluorescence; scaled to maximal ATP response, vehicle zero; activation, % at 3 µM; 0.48% of 360,000 active; AID 602248; in the data active means activation above about 15%;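 further: untransfected CHO-K1 host cells lacking M1 receptor as counterscreen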
CHRM1 agonist – agonists of human M1 muscarinic receptor; CHO-K1 hM1, Fluo-8 calcium fluorescence, agonist mode; 0% DMSO, 100% acetylcholine EC100; activation, % at 3 µM; 0.33% of 360,000 active; AID 588814;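 active means activation above the run's mean compound activation plus 3 SD, cut at about 16% in these data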;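 further: peak over basal fluorescence ratio within a 140 s kinetic read after compound addition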
CHO-K1 Ca PAM – nonselective activator or artifact in parental CHO-K1 calcium assay | AID 602247 | ATP EC20, Fluo-8 calcium fluorescence; 0% at ATP EC20, 100% at ATP max | 0.02% of 360,000 active | activation, % at 3 µM;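 active means activation above the run cutoff, the mean activation of all test compounds plus 3 SD, cut at about 40% in these data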;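 further: peak over basal fluorescence ratio in a 140 s read after ATP addition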
CHRM1 antagonist – antagonists of human M1 muscarinic receptor; P11229; CHO-K1 hM1, Fluo-8 calcium fluorescence, ACh EC80 antagonist; inhibition, % at 3 µM; 1.3% of 360,000 active; AID 588852;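 active means percent inhibition above its own plate's cutoff, namely the mean of that plate's compound wells plus 3 SD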;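 further: peak over basal fluorescence ratio during 140 s after agonist addition; 0% = ACh EC80 plus DMSO and 100% = DMSO alone without agonist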
CHO-K1 Ca antag – M1 antagonist counterscreen hit in parental CHO-K1 cells. inhibition, % at 3 µM. 0.6% of 360,000 active. ATP-induced calcium, Fluo-8 fluorescence;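 active means inhibition above a per-plate cutoff, the plate's mean sample inhibition plus 3 SD, cut at about 24% in these data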;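 further: 0% = DMSO plus EC80 ATP and 100% = DMSO alone without ATP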
Starred values were filed as active, the others as inactive.

For Cc1ccccc1NC(=O)N1CCCC(c2nc(-c3ccc(F)cc3)no2)C1 (stereo unspecified) the results were CHRM1 PAM -4, CHO-K1 Ca ag 4, CHRM1 agonist -6, CHO-K1 Ca PAM 5, CHRM1 antagonist -6 and CHO-K1 Ca antag -9.
For Cc1cc(C)c(S(=O)(=O)N2CCCC(C(=O)NCc3cccnc3)C2)c(C)c1 (stereo unspecified) the results were CHRM1 PAM -16, CHO-K1 Ca ag 7, CHRM1 agonist -4, CHO-K1 Ca PAM 3, CHRM1 antagonist 34* and CHO-K1 Ca antag -7.
CCN(CC)C(=O)C1=C(C)N(CCC2=CCCCC2)C(=O)C(CC(=O)NCc2cccc3ccccc23)C1 (stereo unspecified) was read as CHRM1 PAM 2, CHO-K1 Ca ag 0, CHRM1 agonist -7, CHO-K1 Ca PAM 11, CHRM1 antagonist -14 and CHO-K1 Ca antag -11.
Screening O=c1cc(-c2ccccc2)oc2cc(O)ccc12 returned CHRM1 PAM 0, CHO-K1 Ca ag 1, CHRM1 agonist -2, CHO-K1 Ca PAM 5, CHRM1 antagonist -6 and CHO-K1 Ca antag -3.
Screening CCOC(=O)N1CCN(C(=S)Nc2cccc(C)c2C)CC1 returned CHRM1 PAM 1, CHO-K1 Ca ag 0, CHRM1 agonist 19*, CHO-K1 Ca PAM 7, CHRM1 antagonist -9 and CHO-K1 Ca antag 5.
Screening Cc1ccc(OCC(=O)Nc2ccc(N3CCCC3)cc2)cc1C returned CHRM1 PAM -22, CHO-K1 Ca ag 0, CHRM1 agonist -9, CHO-K1 Ca PAM 6, CHRM1 antagonist 21 and CHO-K1 Ca antag -7.
For O=C(NCc1ccccc1)c1cc(C2COCCN2C(=O)OCCF)on1 (stereo unspecified) the results were CHRM1 PAM 5, CHO-K1 Ca ag 1, CHRM1 agonist -1, CHO-K1 Ca PAM 5, CHRM1 antagonist -10 and CHO-K1 Ca antag -3.
For Cn1c(CCN2CCOCC2)nc2cc(NC(=O)COc3ccccc3)ccc21 the results were CHRM1 PAM 5, CHO-K1 Ca ag 0, CHRM1 agonist -5, CHO-K1 Ca PAM -2, CHRM1 antagonist 11 and CHO-K1 Ca antag 26*.
`CC1(c2ccc3c(c2)OCCCO3)NC(=O)N(CC(=O)NCCc2ccccc2)C1=O` (stereo unspecified) gave CHRM1 PAM 5, CHO-K1 Ca ag 1, CHRM1 agonist -4, CHO-K1 Ca PAM 2, CHRM1 antagonist -4 and CHO-K1 Ca antag -14.
Screening COc1cc2c(cc1OC)C(C)N(CC(=O)Nc1ccc(S(=O)(=O)N3CCCC3)cc1)CC2 (stereo unspecified) returned CHRM1 PAM -25, CHO-K1 Ca ag 4, CHRM1 agonist -3, CHO-K1 Ca PAM 2, CHRM1 antagonist 58* and CHO-K1 Ca antag -12.
Screening O=C(c1ccc(NC2=NC3CS(=O)(=O)CC3S2)cc1)N(CCO)Cc1ccccc1 (stereo unspecified) returned CHRM1 PAM 3, CHO-K1 Ca ag 0, CHRM1 agonist 0, CHO-K1 Ca PAM -2, CHRM1 antagonist -10 and CHO-K1 Ca antag 36*.
CCCCc1nnc2c(N(C)S(=O)(=O)c3ccccc3)nc3ccccc3n12 was read as CHRM1 PAM 11, CHO-K1 Ca ag 1, CHRM1 agonist -3, CHO-K1 Ca PAM 16, CHRM1 antagonist -16 and CHO-K1 Ca antag -14.
Screening CC(O)c1nc2ccccc2n1C/C=C/c1ccccc1 (stereo unspecified) returned CHRM1 PAM 10, CHO-K1 Ca ag 5, CHRM1 agonist -1, CHO-K1 Ca PAM 14, CHRM1 antagonist -3 and CHO-K1 Ca antag 5.
`O=C(NCC1CCCO1)C(C(=O)c1ccc(F)cc1)n1ccccc1=O` (stereo unspecified) gave CHRM1 PAM -6, CHO-K1 Ca ag 0, CHRM1 agonist -3, CHO-K1 Ca PAM -7, CHRM1 antagonist 6 and CHO-K1 Ca antag 31*.
Screening COc1ccc(CNC(=O)Cc2nn(C)c(=O)c3ccccc23)cc1 returned CHRM1 PAM -11, CHO-K1 Ca ag 11, CHRM1 agonist 4, CHO-K1 Ca PAM -6, CHRM1 antagonist 26 and CHO-K1 Ca antag 24*.
`Cc1cn(C2CC(O)C(CO)O2)c(=O)n(Cc2ccccc2)c1=O` (stereo unspecified) gave CHRM1 PAM 0, CHO-K1 Ca ag 1, CHRM1 agonist -1, CHO-K1 Ca PAM -1, CHRM1 antagonist -5 and CHO-K1 Ca antag -4.
For CC(=O)Nc1cc(-c2cccc(C(=O)NCCO)c2)cn2c(-c3ccc(F)c(Cl)c3)cnc12 the results were CHRM1 PAM 15, CHO-K1 Ca ag 0, CHRM1 agonist -1, CHO-K1 Ca PAM 11, CHRM1 antagonist 5 and CHO-K1 Ca antag 3.
For CN(C)c1ccc(-c2cc(NC=O)c3ncc(-c4ccc(F)c(Cl)c4)n3c2)cc1 the results were CHRM1 PAM -14, CHO-K1 Ca ag 20*, CHRM1 agonist 11, CHO-K1 Ca PAM 11, CHRM1 antagonist 17 and CHO-K1 Ca antag 5.
Screening CC(=O)NNC(=S)NC(=O)C(c1ccccc1)c1ccccc1 returned CHRM1 PAM -5, CHO-K1 Ca ag 4, CHRM1 agonist 1, CHO-K1 Ca PAM 11, CHRM1 antagonist 0 and CHO-K1 Ca antag -1.
`CCOc1ccc(NC(=O)CN(C)C(=O)c2cc(-c3ccc(OC)cc3)nc3ccccc23)cc1OCC` gave CHRM1 PAM -8, CHO-K1 Ca ag 5, CHRM1 agonist -2, CHO-K1 Ca PAM -15, CHRM1 antagonist 30* and CHO-K1 Ca antag 14.
`Cc1ccccc1[C@H](NC1c2ccccc2C=Cc2ccccc21)P(=O)(c1ccccc1)c1ccccc1` gave CHO-K1 Ca ag 0, CHO-K1 Ca PAM 2 and CHO-K1 Ca antag 10.
`CCc1nc2ccc(C(=O)Nc3cccc(OCC(=O)N(C)C)c3)cn2c1N(C)Cc1cc2ccccc2s1` gave CHRM1 PAM -25, CHO-K1 Ca ag 8, CHRM1 agonist -1, CHO-K1 Ca PAM -4, CHRM1 antagonist 50* and CHO-K1 Ca antag 9.
Screening CC1c2cc3c(cc2CCN1CC(=O)Nc1ccc(S(=O)(=O)N2CCCC2)cc1)OCCCO3 (stereo unspecified) returned CHRM1 PAM -41, CHO-K1 Ca ag 5, CHRM1 agonist -13, CHO-K1 Ca PAM 7, CHRM1 antagonist 102* and CHO-K1 Ca antag -5.
For COc1ccc2c(c1)C(=O)N1[C@H]3c4cc(C)ccc4OC[C@@H]3[C@H](c3ccccc3)[C@]1(C)C(=O)N2 the results were CHRM1 PAM -32, CHO-K1 Ca ag 0, CHRM1 agonist -8, CHO-K1 Ca PAM 10, CHRM1 antagonist 60* and CHO-K1 Ca antag -7.
For CCCCn1nc(C(=O)NCC2COc3ccccc3O2)c2ccccc2c1=O (stereo unspecified) the results were CHRM1 PAM -9, CHO-K1 Ca ag 1, CHRM1 agonist -8, CHO-K1 Ca PAM -6, CHRM1 antagonist 12 and CHO-K1 Ca antag -7.
Brc1ccccc1OCCCCCN1CCOCC1 was read as CHRM1 PAM -12, CHO-K1 Ca ag 1, CHRM1 agonist -3, CHO-K1 Ca PAM 19, CHRM1 antagonist 24 and CHO-K1 Ca antag -13.
For CCN(CC1CCCN(CCc2cccc(F)c2)C1)C(=O)c1ccoc1C (stereo unspecified) the results were CHRM1 PAM -11, CHO-K1 Ca ag -1, CHRM1 agonist -9, CHO-K1 Ca PAM 14, CHRM1 antagonist 9 and CHO-K1 Ca antag -6.
